Compound activity (PubChem)
Vif inh – HIV Vif self-association inhibitors, primary screen, imaging, HEK293T, single point; HEK293T cells, Vif self-association by quenched fluorescence, 24 h; inhibition, % at 7.49 µM; actives 0.35% (n = 340,000); in the data active = inhibition above about 50%, passing the limit was not always enough
N-glyco inh – increase of ERlucT glycosylation luciferase signal, primary screen, N-linked glycosylation inhibitor project, D54 ERlucT cells, luminescence, set 2. D54 ERlucT glycosylation luciferase reporter, 24 h; percent of 100 nM tunicamycin response. reporter increase, % at 12.5 µM. actives 0.23% (n = 360,000). AID 588692, 2011;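 active = mean luciferase reporter signal, scaled so untreated is 0 and the glycosylation-blocking control 100, at or above a set limit in every replicate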;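 also: luciferase carries N-glycosylation sites so blocking glycosylation raises the light; 0% = median of neutral control wells and 100% = median of 100 nM tunicamycin wells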
MITF TRPM1 HTS – activators of MITF-driven TRPM1 promoter reporter, primary screen, cell-based, SK-MEL-5, luciferase, single point; activation, % at 12.5 µM; actives 0.75% (n = 300,000); AID 588334, 2011; SK-MEL-5 TRPM1-promoter luciferase, 24 h; % of positive control, neutral wells = 0;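 active = mean activation of at least 80% with every replicate also reaching 80%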;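 also: 0% = neutral control wells and 100% = parthenolide positive control wells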
esBAF inh – Bmi1 luciferase reporter increase in mESCs, primary screen, esBAF inhibitor project, mouse ES cells, Bmi1 luciferase knock-in, single point; 24 h; 100% = twice the neutral-well signal; reporter increase, % at 12.5 µM; actives 2% (n = 350,000); in the data active = activation above about 40%;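 also: 0% = median of the plate's neutral control wells and 100% = double that signal; a rise in the Bmi1 reporter signal indicates esBAF inhibition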
PvdQ acylase – P. aeruginosa PvdQ acylase inhibitors, primary screen, biochemical, fluorescence, plate reader and imaging, single point; purified PvdQ acylase; inhibition, % at 10 µM; PvdQ acylase [Pseudomonas aeruginosa LESB58]; actives 0.063% (n = 340,000); in the data active = inhibition above about 30%, passing the limit was not always enough;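 also: 0% = vehicle neutral wells and 100% = reference inhibitor wells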
Wnt bcat act – Wnt/beta-catenin pathway activators, primary screen, cell-based, plate reader, single point | Wnt/beta-catenin reporter cell assay, activator | activation, % at 9.35 µM | actives 1.2% (n = 300,000); in the data active = activation above about 30%, passing the limit was not always enough;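 also: 0% = neutral control wells and 100% = positive control wells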
Starred values were filed as active, the others as inactive; ? = inconclusive; . = no result given. Most compounds without a hit are left out; they make up all but 2.9% or so of the library.

SMILES	Vif inh	N-glyco inh	MITF TRPM1 HTS	esBAF inh	PvdQ acylase	Wnt bcat act
C[C@H]1CN([C@@H](C)CO)C(=O)Cc2cc(NS(=O)(=O)c3ccc(Cl)cc3)ccc2O[C@@H]1CN(C)Cc1ccc(-c2ccccc2)cc1	.	.	.	6	.	.
CN(C)c1ccc(/C=N/NC(=O)c2ccccc2Cl)cc1	7	16	18	22	8	9
CCOc1ccc(/C=C/C(=O)Nc2cccc(C(C)=O)c2)cc1	-22	-5	31	59*	-3	.
O=C(NCCC1=CCCCC1)c1cnc2n(c1=O)CCS2	3	-3	0	46*	3	13
COc1ccccc1-c1ccc2n(c1=O)C[C@@H]1[C@@H](CO)[C@H](C(=O)N(C)C)N[C@H]21	.	.	.	-2	.	.
Cc1ccc(NC(=O)CCc2nnc3ccc(N4CCC5(CC4)OCCO5)nn23)nc1	-5	2	-3	3	-3	0
COc1cccc(NC(=O)N[C@@H]2C=C[C@H](CC(=O)N3CCN(C)CC3)O[C@H]2CO)c1	.	.	.	-3	.	.
Cc1ccc(NC(=O)c2cc(-c3cc(Cl)ccc3O)n[nH]2)cc1C	6	1	1	0	-19	4
O=C(Nc1ccc(F)cc1)c1c(Cl)nc2ccccn12	17	-2	28	50*	-5	5
COC(=O)CSc1nc2ccccc2c(=O)n1C	-4	1	3	-1	0	42*
C[C@@H]1CN([C@H](C)CO)C(=O)c2cc(NC(=O)Nc3ccc4c(c3)OCO4)ccc2O[C@@H](C)CCCCO[C@@H]1CN(C)S(=O)(=O)c1cn(C)cn1	.	.	.	68*	.	.
O=C(C[C@@H]1C[C@H]2c3cc(NC(=O)C4CCC4)ccc3O[C@H]2[C@@H](CO)O1)NCc1ccncc1	.	.	.	-1	.	.
CCOC(=O)c1ccc(NCc2nc3ccccc3[nH]2)cc1	.	-4	57	50*	-12	?
Cc1csc(NC(=O)CSc2nnc(-c3ccoc3C)o2)n1	-1	-3	.	43*	-5	21
O=[N+]([O-])c1cccc(-c2cn3ccccc3n2)c1	-12	-6	46	32	-9	67*
CCCNC(=O)Nc1ccc2c(c1)C(=O)N(C)C[C@@H](OC)[C@H](C)CN(C(=O)C1CCC1)[C@H](C)CO2	.	.	.	-4	.	.
Cc1ccc(-c2cnc3c(c2)C(=O)N([C@@H](C)CO)C[C@H](C)[C@H](CN(C)Cc2ccccc2C(=O)O)O3)cc1	.	.	.	3	.	.
N#Cc1nc(-c2ccc(OCc3ccccc3)cc2)oc1NCc1ccco1	-24	0	11	2	8	.
CCNC(=O)C[C@@H]1C=C[C@@H](NC(=O)C2CCOCC2)[C@H](CO)O1	.	.	.	-3	.	.
CN(C)CC(=O)N[C@@H]1CC[C@H](CCNS(=O)(=O)c2ccccc2)O[C@@H]1CO	.	.	.	5	.	.
O=C(O)c1cc(NC(=O)c2ccccc2F)cc(NC(=O)c2ccccc2F)c1	1	2	-3	-10	-9	-1
N#C[C@@H]1[C@H](c2ccccc2)[C@H](CO)N1S(=O)(=O)Cc1ccccc1	.	.	.	0	.	.
Cn1cc(-c2cnc3c(NC=O)cc(-c4cccc(C(F)(F)F)c4)cn23)cn1	-25	4	.	-3	.	-1
COc1ccc(Cn2cc(CN3CCc4onc(-c5ccc(Br)cc5)c4C3=O)nn2)cc1	.	.	.	.	.	32*
COc1cccc(C(=O)Nc2ccc(NC(=O)Cc3ccccc3)cc2)c1	-1	-2	.	-5	0	-1
SMILES	Vif inh	N-glyco inh	MITF TRPM1 HTS	esBAF inh	PvdQ acylase	Wnt bcat act
CCOC(=O)C(=O)c1c(-c2ccc(C)cc2)nc2ccccn12	-10	3	-3	.	-6	-1
COc1cccc(C(=O)NC(=O)Nc2cc(C)on2)c1	-11	0	105*	56*	-9	11
O=C(Nc1ccc(F)cc1)c1ccc2ncsc2c1	2	2	73	?	1	20
O=c1oc(CCO)cc2ccc(-c3ccc4[nH]ccc4c3)cc12	0	-4	117*	50*	-9	43*
Cc1nc(Cc2ccccc2)sc1CC#N	1	-1	-2	2	-8	51*
CO[C@H]1CN(C)C(=O)c2cc(NS(=O)(=O)CC(F)(F)F)ccc2OC[C@@H](C)N(Cc2cccnc2)C[C@H]1C	.	.	.	1	.	.
N#C/C(=C\c1ccccn1)c1nc2ccccc2s1	.	18	-28	33	-2	7
c1ccc(-n2ncc3c(NCc4ccco4)ncnc32)cc1	-2	11	35	57*	-11	?
COc1ccc(/C=C2\OC(=O)c3c(OC)cccc32)cc1OC	-37	1	125*	48*	-5	.
CCCC(=O)Nc1nc2ccc(OCC)cc2s1	16	-3	96*	35	9	41*
CC(=O)c1ccc(NC(=S)N2CCC(Cc3ccccc3)CC2)cc1	3	-3	8	.	-11	40*
COc1cc(/C=N/OCC(=O)Nc2cc(C)cc(C)c2)ccc1OCc1ccc(Cl)cc1	-7	-6	75	.	10	?
O=C(C[C@@H]1CC[C@@H](NS(=O)(=O)c2ccc(F)cc2)[C@@H](CO)O1)NCCN1CCCCC1	.	.	.	-2	.	.
O=C(N=C1N=C2C=CC(Br)=CN2Cc2ccccc21)c1ccc([N+](=O)[O-])cc1[N+](=O)[O-]	23	-3	39	.	-3	56*
CC(=O)Nc1ccc(NC(=O)/C=C/c2ccc3c(c2)OCO3)cc1	0	-2	29	.	-7	7
S=C(c1ccc(-c2ccc(Cl)c(Cl)c2)o1)N1CCOCC1	2	-9	113*	45*	-12	.
COc1ccccc1OCCNC(=O)c1ccc2c(c1)OCCO2	-6	-8	59	8	-16	52*
O=C(c1ccccc1)c1nnc(-c2ccncc2)o1	8	-1	3	3	-8	.
CS/C(N)=N/C(=S)Nc1cccc(Cl)c1	6	1	27	.	-4	45*
